The sequences below were run on VDR:RXRa (NR concentration 270 nM, RXRa partner concentration 90 nM) (assay: PBM binding z-score (relative to random genomic background probes); higher = stronger binding; sequences stand for … in GC…GCGATTGACAGCGTAGAATGAAGG).
Procedure: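 Protein-binding microarray (Agilent 4x180K custom design, double-stranded 60-nt probes: 5' GC cap, 34-nt variable region, 24-nt constant primer region; full probe sequence given). Purified or IVT nuclear receptor:RXRα heterodimers (3:1 NR:RXRα, mostly 270:90 nM) or homodimers were incubated for 1 h in PBS with 2% milk and no ligand, then detected with Alexa488 antibodies. Fluorescence from o1-orientation probes (~5 replicates averaged) was converted to z-scores against 500 random hg19 background probes. Variable regions are seed direct-repeat (DR0–DR5) sites, all their single-nucleotide variants and half-site ablations.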

**Q.** ATGGAAAGGTCGACGAGGTGAGTATACACCGTTT was tested. Which PBM binding z-score did it give?
**A.** Its PBM binding z-score is 5.25.

**Q.** With GGAACGCGGGCAAGTTGATAGCAGAGTTTGATGG as the sequence, how does the PBM binding z-score read?
**A.** The PBM binding z-score was -0.834.

**Q.** How did the PBM binding z-score turn out when ATCTCTAGGTAAGACGCAGTTCAGTGAAGAACGC was run?
**A.** The PBM binding z-score was 0.101.

**Q.** CGTACTGGGCCAAGGTCATTGATCAGTCAAAGCA was tested. Which PBM binding z-score did it give?
**A.** Its PBM binding z-score is 3.3.

**Q.** With CGTCCAAGGTCAAGGTCAGTAAAAGAGACTCGAA as the sequence, how does the PBM binding z-score read?
**A.** The PBM binding z-score was 4.65.

**Q.** How did the PBM binding z-score turn out when TAGCCAAGGTCATGCGGGCCAGTATAGTGTCGGC was run?
**A.** Its PBM binding z-score is 5.15.

**Q.** With TCTTGTAGATCAATAGGGGTTAAGAAAGTGCGCT as the sequence, how does the PBM binding z-score read?
**A.** Its PBM binding z-score is 2.64.

**Q.** CCTATTAGTTGACCATAAAGGCAACCGAAGCTCG was tested. Which PBM binding z-score did it give?
**A.** Its PBM binding z-score is 0.841.

**Q.** For AGAACGAGGGCAATGATTTGATAGCACGGGTGGC, which PBM binding z-score is on record?
**A.** The PBM binding z-score was 0.334.

**Q.** Which PBM binding z-score does the source give for CCTTACGGGTCACTGACAGGTGATAGCATTTGGA here?
**A.** The PBM binding z-score was 4.2.

**Q.** For CATACAGGGTCAGGTAGGCCAGAGTAGGGACGGC, which PBM binding z-score is on record?
**A.** The PBM binding z-score was 3.35.

**Q.** How did the PBM binding z-score turn out when GTACCAAGGTGAATAGGTCGTAGATGAGTAGGCG was run?
**A.** Its PBM binding z-score is 0.667.

**Q.** For TTCCCAAGGTGAGCTGAGGTCGTTGATCCAACTC, which PBM binding z-score is on record?
**A.** Its PBM binding z-score is 4.13.

**Q.** For CCTTACGGGTCACTGACAGGTTATAGCTTTTGGA, which PBM binding z-score is on record?
**A.** Its PBM binding z-score is 3.56.

**Q.** ACAGACAGGTGAGGGAAGGTAACTCAGCTGGACG was tested. Which PBM binding z-score did it give?
**A.** The PBM binding z-score was -0.405.

**Q.** Which PBM binding z-score does the source give for TCTAGTTGGTCACGGAGGTCACATACGACGGGTA here?
**A.** The PBM binding z-score was 5.92.

**Q.** CCTTCCGGGTCACGAGGTTATAGCACGACGAGCG was tested. Which PBM binding z-score did it give?
**A.** The PBM binding z-score was 5.39.

**Q.** With ATATGTAGGTTACATCCGGGTCATACAGGCTATG as the sequence, how does the PBM binding z-score read?
**A.** The PBM binding z-score was 4.02.

**Q.** Which PBM binding z-score does the source give for GGAATGAGGGCAAAGTTGATAGCATCTGTCGACG here?
**A.** The PBM binding z-score was 1.82.

**Q.** For TCAGACAGGTTAAGGTAACTCAGGTACGCAGTCG, which PBM binding z-score is on record?
**A.** Its PBM binding z-score is 1.53.

**Q.** ATCTCTAGGTAAAACTTCAGTGAATCCCGAGGAT was tested. Which PBM binding z-score did it give?
**A.** The PBM binding z-score was -0.0846.

**Q.** For ATCTCTAGGTAACGAAGTTCAGTGAATGCCGAAC, which PBM binding z-score is on record?
**A.** The PBM binding z-score was 2.56.

**Q.** For GGAACGAGGGCAAGCTGATAGCAGAGTTTGATGG, which PBM binding z-score is on record?
**A.** Its PBM binding z-score is 0.0958.

**Q.** With CATACAGGGTCAGCTAGGCCAGAGTAGGGACGGC as the sequence, how does the PBM binding z-score read?
**A.** The PBM binding z-score was 3.8.

**Q.** How did the PBM binding z-score turn out when ATATGAAGGTTAGCTGGGGTCATTCAGACTAGGC was run?
**A.** Its PBM binding z-score is 6.61.

**Q.** With CCTACTGGGCCAAAGGTCATCGATTCCAATGCTC as the sequence, how does the PBM binding z-score read?
**A.** The PBM binding z-score was 4.53.

**Q.** How did the PBM binding z-score turn out when ACTAGCAGCCCAAGTTTGGGTCACTCAAACAAAG was run?
**A.** Its PBM binding z-score is 0.327.

**Q.** TAGCCTAGGTCAATCAGGGGCCAGTATAGAAAGC was tested. Which PBM binding z-score did it give?
**A.** Its PBM binding z-score is 2.32.

**Q.** For TAGCCTAGGTCAGATCGGGCTAGTATACGCTATA, which PBM binding z-score is on record?
**A.** The PBM binding z-score was 0.302.

**Q.** With CCTTACGGGTCACGAGGTTATAGCGCGACGAGCG as the sequence, how does the PBM binding z-score read?
**A.** The PBM binding z-score was 4.99.

**Q.** GCGACTGGGGCAAAGCGGGTTACCATAAGGTTGG was tested. Which PBM binding z-score did it give?
**A.** Its PBM binding z-score is 0.145.

**Q.** How did the PBM binding z-score turn out when GGAACGAGGGCATTCGAGTTGTTAGCATGGCGAT was run?
**A.** The PBM binding z-score was 2.82.

**Q.** With TTACCAAGGTGAAGGTCGTTTATCCCTCTGTAGA as the sequence, how does the PBM binding z-score read?
**A.** Its PBM binding z-score is 1.66.

**Q.** With ATATGTAGGTTAGCTGGGGTCATTTAGACTAGGC as the sequence, how does the PBM binding z-score read?
**A.** Its PBM binding z-score is 5.97.

**Q.** CCTAGCAGGCCAGGGCCACTCAAGCATTTCGCTT was tested. Which PBM binding z-score did it give?
**A.** Its PBM binding z-score is -1.03.

**Q.** With CCTACTGGGCCATCAGGTCAGTGATATCAACGTT as the sequence, how does the PBM binding z-score read?
**A.** Its PBM binding z-score is 0.21.

**Q.** ATCTCTAGGTACGACTCAGTTCAGTGAAGAACGC was tested. Which PBM binding z-score did it give?
**A.** Its PBM binding z-score is 1.28.

**Q.** AGAATGTGGTTACCAAAGATCAGGGAAACGCTTG was tested. Which PBM binding z-score did it give?
**A.** Its PBM binding z-score is -0.233.

**Q.** For TCATAGAGGTAAATGCTAGGTGAAAGTCCGATCT, which PBM binding z-score is on record?
**A.** Its PBM binding z-score is 0.364.

**Q.** Which PBM binding z-score does the source give for ACATGTAGGTTAAGGGTCATTCAGGTTGGTTCGC here?
**A.** The PBM binding z-score was 5.84.

Source: the supplement of paper PMC6555819
